Holding throughout (test): yeast three-hybrid, YBZ-1, SC-Leu-His + 0.5 mM 3-AT, 4 days
What all share (conditions): tags: N-Gal4 AD-HA kept; label: inside an RPR1-promoter hybrid RNA with tandem MS2 sites; ssRNA

The target of one assay is PUM1 PUF domain R8-RRI (Homo sapiens, UniProt Q14671 828-1176, N1122R;Y1123R;Q1126I). Summed up:
(§1)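 Each repeat of the Pumilio-1 PUF domain was randomized at its three base-contacting residues, and these libraries were co-expressed from a centromeric plasmid with matching RNA elements in strain YBZ-1. After four days on SC-Leu (input) or SC-Leu-His + 0.5 mM 3-AT (selection), the repeat regions were PCR-amplified and Illumina-sequenced. The interaction score compares variant frequency between input and selection as a log change, computed in log2 with a pseudocount of 1 for absent variants.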

For another assay, the target named is PUM1 PUF domain R8-HYL (Homo sapiens, UniProt Q14671 828-1176, N1122H;Q1126L). Summed up:
as §1

The next assay has as its target PUM1 PUF domain R1-GRR (Homo sapiens, UniProt Q14671 828-1176, S863G;Q867R). An outline of the steps: as §1
Another assay concerns the target PUM1 PUF domain R3-SPS (Homo sapiens, UniProt Q14671 828-1176, C935S;R936P;Q939S). An outline of the steps: as §1
The next assay addresses PUM1 PUF domain R3-LFV (Homo sapiens, UniProt Q14671 828-1176, C935L;R936F;Q939V). An outline of the steps:
as §1

The target of another assay is PUM1 PUF domain R3-LRS (Homo sapiens, UniProt Q14671 828-1176, C935L;Q939S). An outline of the steps: as §1
For another assay, the target named is T1, PUM1 PUF domain R6-SWK (Homo sapiens, UniProt Q14671 828-1176, N1043S;Y1044W;Q1047K).
T1 sequence: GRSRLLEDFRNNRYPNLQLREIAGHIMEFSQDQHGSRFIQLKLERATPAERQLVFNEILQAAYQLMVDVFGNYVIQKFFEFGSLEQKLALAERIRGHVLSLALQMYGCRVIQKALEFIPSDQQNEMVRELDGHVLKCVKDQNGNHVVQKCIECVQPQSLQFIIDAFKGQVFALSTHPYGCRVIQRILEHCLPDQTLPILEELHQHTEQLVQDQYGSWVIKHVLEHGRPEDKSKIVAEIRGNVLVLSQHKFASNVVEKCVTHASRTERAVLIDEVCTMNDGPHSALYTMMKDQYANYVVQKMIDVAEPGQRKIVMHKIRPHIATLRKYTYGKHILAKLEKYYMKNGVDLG
Summed up:
as §1

A further assay concerns the target PUM1 PUF domain R5-FRD (Homo sapiens, UniProt Q14671 828-1176, C1007F;Q1011D). An outline of the steps: as §1
The next assay concerns the target T2, PUM1 PUF domain R6-RHR (Homo sapiens, UniProt Q14671 828-1176, N1043R;Y1044H;Q1047R).
T2 sequence: T1 sequence with S216R, W217H, K220R
Summed up: as §1

For another assay, the target named is PUM1 PUF domain R1-NIG (Homo sapiens, UniProt Q14671 828-1176, S863N;R864I;Q867G). An outline of the steps: as §1

Changes are numbered by the printed parent chain.

“GGCUAGAACUAGUGGAUCCCCCGGCGCCCGGCGGCUCGAGCCCGGGUAAGCGUAAAUAGUCUGCAUGCCGCCGGGCGCCAUGCCUGCAGGUCGACUCUAGAAAACAUG”: the binding signal with PUM1 PUF domain R8-RRI is 2.58 log2 enrichment (interaction score); in the assay with PUM1 PUF domain R8-HYL, 2.26 log2 enrichment (interaction score).

Regarding “GGCUAGAACUAGUGGAUCCCCCGGCGCCCGGCGGCUCGAGCCCGGGUAAGUGUAAAUCGUCUGCAUGCCGCCGGGCGCCAUGCCUGCAGGUCGACUCUAGAAAACAUG”, the binding signal in the assay with PUM1 PUF domain R1-GRR is 3.99 log2 enrichment (interaction score).

Regarding “GGCUAGAACUAGUGGAUCCCCCGGCGCCCGGCGGCUCGAGCCCGGGUAAGUGUAAUUAGUCUGCAUGCCGCCGGGCGCCAUGCCUGCAGGUCGACUCUAGAAAACAUG”, the binding signal in the assay with PUM1 PUF domain R3-SPS is 1.47 log2 enrichment (interaction score); in the assay with PUM1 PUF domain R3-LFV, 4.09 log2 enrichment (interaction score); with PUM1 PUF domain R3-LRS, 1.26 log2 enrichment (interaction score).

On to “GGCUAGAACUAGUGGAUCCCCCGGCGCCCGGCGGCUCGAGCCCGGGUAAGUGUAAAUGGUCUGCAUGCCGCCGGGCGCCAUGCCUGCAGGUCGACUCUAGAAAACAUG”, for which the binding signal with PUM1 PUF domain R1-GRR is 1.78 log2 enrichment (interaction score).

On to “GGCUAGAACUAGUGGAUCCCCCGGCGCCCGGCGGCUCGAGCCCGGGUAAGUGUAAAUAGUCUGCAUGCCGCCGGGCGCCAUGCCUGCAGGUCGACUCUAGAAAACAUG”, for which the binding signal in the assay with PUM1 PUF domain R6-SWK is 6.97 log2 enrichment (interaction score); in the assay with PUM1 PUF domain R3-SPS, 3.13 log2 enrichment (interaction score); with PUM1 PUF domain R5-FRD, 1.06 log2 enrichment (interaction score); in the assay with PUM1 PUF domain R8-RRI, 1.24 log2 enrichment (interaction score); in the assay with PUM1 PUF domain R3-LFV it was 3.48 log2 enrichment (interaction score); with PUM1 PUF domain R6-RHR, 3.36 log2 enrichment (interaction score).

As to “GGCUAGAACUAGUGGAUCCCCCGGCGCCCGGCGGCUCGAGCCCGGGUAAGUGUCAAUAGUCUGCAUGCCGCCGGGCGCCAUGCCUGCAGGUCGACUCUAGAAAACAUG”, in the assay with PUM1 PUF domain R5-FRD, the binding signal is 2.84 log2 enrichment (interaction score).

“GGCUAGAACUAGUGGAUCCCCCGGCGCCCGGCGGCUCGAGCCCGGGUAAGUGUAACUAGUCUGCAUGCCGCCGGGCGCCAUGCCUGCAGGUCGACUCUAGAAAACAUG”: the binding signal with PUM1 PUF domain R3-LFV is 2.66 log2 enrichment (interaction score).

Regarding “GGCUAGAACUAGUGGAUCCCCCGGCGCCCGGCGGCUCGAGCCCGGGUAAGUGUAAAUUGUCUGCAUGCCGCCGGGCGCCAUGCCUGCAGGUCGACUCUAGAAAACAUG”, the binding signal in the assay with PUM1 PUF domain R1-NIG was 3.06 log2 enrichment (interaction score); with PUM1 PUF domain R1-GRR it was 2.59 log2 enrichment (interaction score).

Consider “GGCUAGAACUAGUGGAUCCCCCGGCGCCCGGCGGCUCGAGCCCGGGUAAGUGAAAAUAGUCUGCAUGCCGCCGGGCGCCAUGCCUGCAGGUCGACUCUAGAAAACAUG”, for which the values for the binding signal with PUM1 PUF domain R6-SWK and with PUM1 PUF domain R6-RHR were 1.25 log2 enrichment (interaction score) and 1.86 log2 enrichment (interaction score), respectively.

For the sequence “GGCUAGAACUAGUGGAUCCCCCGGCGCCCGGCGGCUCGAGCCCGGGUAAGUGUAAGUAGUCUGCAUGCCGCCGGGCGCCAUGCCUGCAGGUCGACUCUAGAAAACAUG”, the binding signal with PUM1 PUF domain R3-LFV is 5.59 log2 enrichment (interaction score); with PUM1 PUF domain R3-LRS it was 4.15 log2 enrichment (interaction score).

The record behind these values is PMC8384837, “Expanding the binding specificity for RNA recognition by a PUF domain”.
